In PubChem BioAssay (NCI):
About 83,000 compounds went through this panel and 20% of them were active in at least one assay; those are over-represented in the sample as a whole.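 96-well plates, one dose, 48 hours. Percent growth reported; active if below 10.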 A number with no mark means an inactive call. Active and inactive are the calls of the source.

Legend:
Test in all cases: NCI-60 one-dose screen, 48 h (100 = growth as untreated, 0 = no growth, -100 = all killed)
Settings in all cases: 10 µM unless noted
[1] = system: NCI-H23 lung
[2] = system: NCI-H226 lung
[3] = system: NCI-H322M lung
[4] = system: HOP-62 NSCLC
[5] = system: NCI-H460 lung
[6] = system: HOP-92 NSCLC
[7] = system: NCI-H522 lung
[8] = system: A549/ATCC NSCLC
[9] = system: 786-0 renal
[10] = system: COLO 205 colon

SMILES	growth [1]	growth [2]	growth [3]	growth [4]	growth [5]	growth [6]	growth [7]	growth [8]	growth [9]	growth [10]
C=CC1=C(C)C2=NC1=CC1=NC(=CC3=C(C)C4=C(O)C(C(=O)O)C(=C5NC(=C2)C(C)C5CCC(=O)O)C4=N3)C(CC)=C1C (stereo not given)	107%	97.5%	112%	121%	107%	108%	116%	94.6%	113%	114%
CCOc1cc(NC(=O)c2ccccc2)c(OCC)cc1N	102%	106%	141%	102%	114%	104%	98.3%	115%	110%	116%
C=CCc1nc2ccccc2s1	95.7%	101%	106%	100%	104%	98.6%	86.6%	103%	108%	113%
CCOC(=O)Nc1ccc2c(c1)/C(=N\NC(=S)NC)c1ccccc1-2	93.8%	107%	92.3%	108%	65.1%	85.9%	68%	55.7%	64.4%	106%
Cn1ncc2c(Nc3ccc(O)cc3)nc(Cl)nc21	107%	91.2%	96.6%	95.8%	108%	104%	88%	96%	111%	108%
O=C1COCCN1c1ccc(NCc2cn(Cc3ccccc3)c3ccccc23)cc1	93.7%	-40.1% (active)	86.1%	90.7%	31.9%	69.5%	94.1%	81.4%	95.3%	28.8%
CSc1nc2sc3cc(Cl)c(Cl)cc3n2c(=N)c1C#N	84.8%	95%	104%	94.7%	98.7%	98.9%	89.4%	106%	102%	122%
CC(C)C1=NOC(=O)C1=Cc1cn(-c2ccccc2)nc1-c1ccc(Cl)cc1	84.8%	92.6%	93.9%	92.4%	85.3%	86.9%	80.8%	100%	80.7%	99.6%
COc1cc2c(c(OC)c1)C1c3cc(OC)ccc3NC(=O)N1CC2 (stereo not given)	92.9%	99.3%	102%	67.6%	79.2%	80.6%	38.3%	67.2%	95.6%	80.5%
N=C(N)c1ccc(-c2ccc(-c3ccc(-c4cccs4)s3)s2)cc1F	93.2%	95.7%	26%	100%	13%	94.8%	100%	15.1%	99.5%	101%
O=C(Nc1ccc(CN2CCOCC2)c(C(F)(F)F)c1)c1nc2ccc3[nH]ncc3c2c2c1CCCC2	93.2%	91.2%	102%	78.8%	90.1%	99.2%	87.3%	63.3%	101%	83.4%
COc1ccc(C(C(=O)O)c2ccc(OC)cc2)cc1	113%	104%	121%	112%	117%	106%	106%	116%	107%	117%
CC1=C/C(=C(\c2cc(C)c(O)c(C(=O)O)c2)c2c(Cl)cccc2Cl)C=C(C(=O)O)C1=O	98.8%	96.7%	97.7%	97%	104%	92.9%	97.8%	100%	102%	110%
CCN(CC)CCS(=O)(=O)CCNc1ccnc2cc(Cl)ccc12	-18.4% (active)	30.1%	56.8%	22.5%	2.87% (active)	26.4%	-50.5% (active)	71.9%	10.2%	-44.5% (active)
Cc1ccc(NC(=O)N[C@@H](Cc2cc(F)cc(F)c2)C(=O)N[C@@H]2C(=O)N3CCC[C@H]3C(=O)N3CCCC[C@H]3C(=O)N[C@@H](C)C(=O)N3C[C@H](C)C[C@H]3C(=O)O[C@H]2C)cc1	33.5%	28.5%	62.8%	30.1%	25.6%	29.8%	31.8%	23.1%	28.2%	7.51% (active)
c1ccc(-c2nnc(-c3c[nH]c4ncccc34)s2)cc1	92.6%	87.9%	95.7%	98.6%	96.4%	104%	87.7%	95.6%	104%	115%
CC1(C)CC[C@]2(C(=O)O)CC[C@]3(C)C(=CC[C@@H]4[C@@]5(C)C/C(=C/c6cccnc6)[C@H](O)C(C)(C)[C@@H]5CC[C@]43C)[C@@H]2C1	6.1% [100 µM] (active)	-23% [100 µM] (active)	-17% [100 µM] (active)	-2.51% [100 µM] (active)	-16.7% [100 µM] (active)	-21.8% [100 µM] (active)	-8.98% [100 µM] (active)	5.82% [100 µM] (active)	5.39% [100 µM] (active)	-73% [100 µM] (active)
O=C(O)CC1CCCCC1c1ccccc1 (stereo not given)	111%	98.7%	103%	112%	119%	99.8%	90.1%	106%	103%	113%
CCCCCCCCCCCCNC(=S)N/N=C/c1ccccc1O	60.9%	69.2%	83.5%	74%	49.6%	84.2%	78.1%	95.6%	89.5%	33.1%
C=C(C)[C@@H]1CC[C@]2(C(=O)OC)CC[C@]3(C)[C@H](CC[C@@H]4[C@@]5(C)CC/C(=N\OCCC(=NCCC#N)NOCCC#N)C(C)(C)[C@@H]5CC[C@]43C)[C@@H]12	21.8% [100 µM]	2.42% [100 µM] (active)	46.1% [100 µM]	32.5% [100 µM]	4.22% [100 µM] (active)	-15% [100 µM] (active)	13.4% [100 µM]	15.8% [100 µM]	-11.5% [100 µM] (active)	17.6% [100 µM]
O=C1Nc2ccccc2/C1=C/C(=O)c1ccc(N2CCCC2)cc1	31.8%	73.4%	81.8%	33.4%	9.75% (active)	40.4%	-2.44% (active)	54.4%	100%	8.29% (active)
COc1ccc(OC)c(NC=O)c1	101%	103%	111%	98.1%	105%	101%	103%	105%	104%	108%
CC(C)[N+](C)(C)CC(O)COc1cccc2ccccc12 (stereo not given)	95.5%	107%	112%	106%	109%	81.4%	114%	101%	121%	104%
C=C(C)[C@@H]1CC[C@]2(c3ncc(C)o3)CC[C@]3(C)[C@H](CC[C@@H]4[C@@](C)(CCC#N)[C@H](C(=C)C)CC[C@]43C)[C@@H]12	-68.1% [100 µM] (active)	-55.2% [100 µM] (active)	-83.5% [100 µM] (active)	-86.1% [100 µM] (active)	-71.4% [100 µM] (active)	-85.7% [100 µM] (active)	-85.4% [100 µM] (active)	-84.8% [100 µM] (active)	-85.6% [100 µM] (active)	-82% [100 µM] (active)
